# Test results as given in PubChem BioAssay AID623868 (Vanderbilt High Throughput Screening Facility, 2012).
# In all, about 2,100 compounds went through this assay and about 760 (36%) were called active.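 How the source made its calls: active means thallium-flux fluorescence traces judged by eye to show enhanced or reduced glutamate response, manual score 1 or -1, so both directions (some results past the limit were not filed as active); inactive means the rest, including fluorescent or raised-baseline compounds.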 Not all results are given here.
# Assay: thallium influx changes without GIRK channels – cell-based, HEK-293 rmGlu8, no GIRK, thallium flux, counter-screen for GIRK activator project, confirmation (AID 623868);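 further: extra codes mark interference with 3 for fluorescent and 4 for baseline rise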
# Settings: thallium flux fluorescence, at 10 µM, actives lie on both sides, codes: 1 enhancer, -1 blocker, 0 none, thallium stimulus containing EC20 glutamate
row,Compound,manual score
1,CCCc1ccc(OCC(=O)NNC(=S)NC(=O)c2ccco2)cc1,1 (active)
2,CN1C=CC2=C(C#N)C(N)C(C#N)(C#N)[C@H](c3ccccc3)[C@H]2C1 (stereo partly specified),3 (inactive)
3,Cc1[nH]n(-c2ccc(Cl)cc2)c(=O)c1/C=N/c1nnc(-c2ccccc2)s1,1 (active)
4,Cc1[nH]n2c(=O)cc(C(C)(C)C)nc2c1-c1ccccc1,1 (active)
5,Cc1ccc(C(=O)N/N=C/C2=Cc3ccccc3OC2C)cc1 (stereo unspecified),1 (active)
6,CCN(C(=O)CN1CCN(c2ccccc2O)CC1)c1c(N)n(Cc2ccccc2)c(=O)[nH]c1=O,0 (inactive)
7,CCOC(=O)c1ccccc1NC(=O)CSc1nnc(Cc2cccn2C)n1-c1ccc(F)cc1,0 (inactive)
8,Cc1ccc(NC(=O)COC(=O)/C=C/c2ccco2)cc1S(=O)(=O)N(C)C,0 (inactive)
9,O=c1c2cc(Cl)ccc2[nH]c(=S)n1Cc1cccs1,1 (active)
10,CN(Cc1ccccc1)C(=S)NC(=O)C1CCCCC1,1 (active)
11,O=S(=O)(Nc1nc(-c2sccc2Cl)cs1)c1cc(Cl)ccc1Cl,0 (inactive)
12,Cc1cccc(C(=O)CC(=O)c2cc(Cl)ccc2O)c1,0.5 (inactive)
13,Cc1ccc(/C(O)=C2\C(=O)C(=O)N(c3cc(C)on3)C2c2cccc(Br)c2)cc1 (stereo unspecified),-1 (active)
14,S=c1nn[nH]n1C12CC3CC(CC(C3)C1)C2,1 (active)
15,COc1ccc(OC)c(NC(=O)C2CC(=O)N(c3ccc(Br)cc3)C2)c1 (stereo unspecified),0 (inactive)
16,COC(=O)C1=NN(C(=O)c2ccc(Cl)cc2)C(O)(c2ccccc2)C1 (stereo unspecified),1 (active)
17,CCN(CC)c1ccc2c(c1)OC(N)=C(C#N)C2c1cccnc1 (stereo unspecified),3 (inactive)
18,Cc1ccc(-c2nc3ccccc3o2)cc1NC(=S)NC(=O)c1cc2ccccc2o1,0 (inactive)
19,O=C(O)C1C2C=CC(C2)C1C(=O)NCCc1cccc(Cl)c1 (stereo unspecified),0 (inactive)
20,O=C(/C=C/c1ccc(Cl)cc1)NC(=S)NN1CCCCC1c1cccnc1 (stereo unspecified),0 (inactive)
21,O=C(Nc1nnc(-c2ccc(Cl)cc2)o1)c1nc2ccccc2s1,1 (active)
22,COC(=O)Cn1c(CN2CCc3ccccc3C2)nc2c1c(=O)n(C)c(=O)n2C,0 (inactive)

row,Compound,manual score
1,Oc1ccc2ccccc2c1N=Nc1ccccn1,1 (active)
2,CCC(CC)c1nnc(NC(=O)C2COc3ccccc3O2)s1 (stereo unspecified),0 (inactive)
3,S=c1[nH]nc(-c2cc3c(s2)-c2ccccc2CC3)o1,1 (active)
4,Cn1c2ccccc2c2cc(C(=O)NNS(=O)(=O)c3ccc(F)cc3)sc21,0.5 (inactive)
5,CCOC(=O)c1c(NS(=O)(=O)c2ccc(Br)cc2)sc2c1CCC2,1 (active)
6,Brc1ccccc1-c1nnc2sc(-c3ccc4c(c3)OCCO4)nn12,-1 (active)
7,O=C(NNC(=O)c1cccs1)Nc1cccc(Cl)c1,0 (inactive)
8,COc1cc(OC)c(-c2c3cc(O)c(=O)cc-3oc3cc(O)c(O)cc23)cc1OC,3 (inactive)
9,OCCCN=c1cc(-c2ccccc2)oc2ccc(Cl)cc12,-0.5 (inactive)
10,C#CCSc1nnc(-c2cccc3ccccc23)o1,0 (inactive)
11,S=C(Nc1cccc(Cl)c1)Nc1cccc2cnccc12,0 (inactive)
12,CCOC(=O)N1CCN(C(=O)c2oc3ccc(S(=O)(=O)N4CC(C)CC(C)C4)cc3c2C)CC1 (stereo unspecified),0 (inactive)
13,CC(=O)c1c(N2CCCC2)[nH]c(-c2ccccc2)nc1=S,1 (active)
14,CC(C)C1Cc2c(sc3c2c(=O)n(Cc2ccccc2)c2nncn32)CO1 (stereo unspecified),-0.5 (inactive)
15,N#CCCN(Cc1ccccc1)C(=S)NC(=O)c1ccccc1,1 (active)
16,O=C(Cc1csc(Nc2nc(=S)[nH]c3ccccc23)n1)NCc1ccccc1Cl,0 (inactive)
17,CCCOC(=S)NC(=O)c1sc2ccccc2c1Cl,1 (active)
18,COc1cccc(C(=O)NC(=S)Nc2ccc([N+](=O)[O-])cc2C)c1,1 (active)
19,N/C(=N/O)c1nc(N2CCCC2)nc(N(c2ccccc2)c2ccccc2)n1,0 (inactive)
20,CN(CCNC(=O)c1cc2c(=O)n(C)c3ccccc3c2n1C)Cc1ccccc1,0 (inactive)
21,CC(C)CCn1c(SCC#N)nc2c(sc3ccccc32)c1=O,0 (inactive)
22,CCc1ccccc1N(C)C(=O)CCc1nc(-c2ccc(C)cc2)no1,0 (inactive)

row,Compound,manual score
1,COc1ccc(/C=C/c2nc3sc4c(c3c(=O)o2)CCC4)cc1,3 (inactive)
2,Cc1ccc(CSc2nc3ccncc3[nH]2)cc1,0 (inactive)
3,Cc1nc2ccccn2c1-c1csc(NCc2ccco2)n1,-0.5 (inactive)
4,Cc1ccc(NC(=S)N=Nc2c(O)n(C)c3ccc(S(=O)(=O)N4CCOCC4)cc23)cc1,1 (active)
5,CCn1c(SCc2ccc(Cl)cc2)nnc1-c1ccccc1,0 (inactive)
6,Cc1cccc(OCC(O)Cn2c(=N)n(CCN3CCCCC3)c3ccccc32)c1 (stereo unspecified),0 (inactive)
7,Cc1cccc(-n2c(-c3csc(C(C)C)c3)n[nH]c2=S)c1,1 (active)
8,C/C(=N\NC(=S)Nc1ccc(F)cc1)c1ccc2c(c1)OCCO2,1 (active)
9,COc1ccc(Nc2nnc(Cc3ccccc3)c(=O)[nH]2)c(OC)c1,0 (inactive)
10,Cc1c(C#N)c2ccccc2n1CC(=O)O,0 (inactive)
11,Cn1c(N2CCCC2)nc2c1c(=O)n(Cc1ccc(Cl)cc1)c(=O)n2C,0 (inactive)
12,Cc1cccc(-n2ncc3c(NCCc4ccc(S(N)(=O)=O)cc4)ncnc32)c1,0 (inactive)
13,CC(C)COc1ccc(Cc2cnc(N)nc2N)cc1,0 (inactive)
14,COc1ccccc1N1CCN(C(=O)CCn2c(=O)[nH]c3ccsc3c2=O)CC1,0 (inactive)
15,CCC1(C)OCC(Cn2c3ccccc3c3ccccc32)O1 (stereo unspecified),0 (inactive)
16,Cc1ccc(-n2[nH]c(C)c(/C=N/c3ccccn3)c2=O)cc1,0.5 (inactive)
17,COC(=O)c1c(NC(=O)Cc2cccs2)sc(C(=O)NC2CCCCC2)c1C,0 (inactive)
18,CC(Cc1cccs1)NC(=O)Nc1ccc(Cl)cc1 (stereo unspecified),0 (inactive)
19,Cc1cc(N2CCOCC2)n2nc(C)c(-c3ccccc3)c2n1,0 (inactive)
20,O=C(Nc1ccc2[nH]c(=S)sc2c1)c1ccccc1,1 (active)
21,O=C(COc1ccccc1Cl)NC(=S)N1CCc2ccccc21,1 (active)
22,CC1CCC(n2c(=S)[nH]c3ccccc3c2=O)CC1 (stereo unspecified),1 (active)

row,Compound,manual score
1,CC12CCC(C(=O)N(CSC(=S)N/N=C\c3ccccc3)C1=O)C2(C)C (stereo unspecified),1 (active)
2,N#C/C(=C/c1ccc(N2CCOCC2)o1)c1nc2ccccc2[nH]1,3 (inactive)
3,Cc1cccc(NC(=S)N2CCC(C(=O)c3ccc(F)cc3)CC2)c1C,0 (inactive)
4,O=C(NNC(=S)Nc1ccccc1)c1cccc(Br)c1,1 (active)
5,CCOC(=O)c1ccccc1Nc1cn(C(C)=O)c2ccccc12,0 (inactive)
6,Cc1cccc(-n2c(C)nc3sccc3c2=O)c1,0 (inactive)
7,CCOC(=O)c1[nH]c(C)c(C(=O)NC2CCCCC2)c1C,0 (inactive)
8,CCC(C)(C)NC(=O)C(c1ccc(F)cc1)N(Cc1ccco1)C(=O)c1cnccn1 (stereo unspecified),0 (inactive)
9,COc1ccc(S(=O)(=O)NCCC(=O)NC2CCCCCCC2)cc1,0 (inactive)
10,O=C(NC(=S)Nc1ccc2c(c1)OCCO2)c1ccccc1,1 (active)
11,Cc1ccc(N=Nc2ccc(O)c3ncccc23)cc1,1 (active)
12,CN(C)c1nc2n(c(=O)n1)C(C#N)CS2 (stereo unspecified),0 (inactive)
13,CCOc1ccccc1NC(=O)CSc1nnc(-c2ccccn2)n1Cc1ccco1,-1 (active)
14,O=C(COc1ccccc1)NC(=S)N1CCc2ccccc21,1 (active)
15,CC1CC(=S)Nc2ccccc2N1Cc1ccccc1 (stereo unspecified),0 (inactive)
16,Cc1ccc(SC(C)C(=O)Nc2ccc(S(=O)(=O)N3CCOCC3)cc2)cc1 (stereo unspecified),0 (inactive)
17,O=C(NC(=S)Nc1nc2c(ccc3ccccc32)s1)c1cccs1,1 (active)
18,CN(C)CCCOc1ccc(C(C)(C)c2ccccc2)cc1,0 (inactive)
19,CCc1cc(-c2n[nH]c(=S)n2C(C)c2ccccc2)cs1 (stereo unspecified),1 (active)
20,CCOc1ccc(-n2c(SCc3nc(-c4cccs4)no3)nnc2-c2ccncc2)cc1,0 (inactive)
21,NC(=O)CSc1ncnc2c1cnn2Cc1ccccc1,0 (inactive)
22,O=C1CS/C(=N\C(=O)N2c3ccccc3Sc3ccccc32)N1,0 (inactive)

row,Compound,manual score
1,COc1cccc(NC(=O)COc2ccc(C)cc2)c1,0 (inactive)
2,O=C1Nc2cc(S(=O)(=O)N3CCCC3)ccc2N2CCCC12 (stereo unspecified),0 (inactive)
3,CCOC(=O)c1c(C)n(C)c2ccc(O)c(CN3CCC(C)CC3)c12,0 (inactive)
4,COC(=O)c1ccccc1NC(=S)NC(=O)COc1ccc(C)cc1,0 (inactive)
5,C=CCNc1nc(N2CCCC2)nc2ccccc12,0 (inactive)
6,CC(C)OC(=O)/C(=C/c1cccnc1)NC(=O)c1ccccc1,0 (inactive)
7,COc1ccc(-c2c3c([nH]c(=S)c2C#N)CCC3)cc1,1 (active)
8,CC1Cc2ccccc2N1C(=S)NC(=O)c1ccc(Cl)cc1Cl (stereo unspecified),1 (active)
9,Cc1ccc(N(C(=O)CCC(=O)Nc2cc(C)on2)C(C(=O)NC2CCCC2)c2cccs2)cc1 (stereo unspecified),0 (inactive)
10,CC(C)(C)CC(=O)Nc1ccc(C(N)=O)cc1,0 (inactive)
11,COc1ccc(-c2ccnc3nc(Sc4ncc(C(F)(F)F)cc4Cl)nn23)cc1,0 (inactive)
12,CCN(CC(=O)c1c(N)n(C)c(=O)n(C)c1=O)c1cccc2ccccc12,0 (inactive)
13,COC(=O)c1ccc(CSc2ccc3nnc(-c4ccccc4)n3n2)o1,-1 (active)
14,O=C(COc1ccc(Cl)cc1Cl)NC(=S)N1CCCc2ccccc21,1 (active)
15,CS(=O)(=O)N(CC(=O)NCc1ccco1)c1ccc(Cl)c(C(F)(F)F)c1,0 (inactive)
16,COC(=O)c1ccc(Cl)c(NC(=O)CN2CCN(C)CC2)c1,0 (inactive)
17,CN(C)S(=O)(=O)c1cccc(NC(=S)Nc2ccc(Cl)cc2Cl)c1,1 (active)
18,CCOC(=O)c1c(-c2ccc(C)o2)csc1NC(=S)NC(=O)N(C)C,1 (active)
